# Test results taken from PubChem BioAssay AID1030 (National Center for Advancing Translational Sciences (NCATS), 2008).
# About 16,000 (7.3%) of roughly 220,000 compounds were called active. Another 25% or so got no clear call; they are omitted. Many of the other results were omitted from the sample, so actives are more common in it than they were. Unmarked numbers belong to inactive results. Calls come from the whole dose curve; as a rule, active = well fitted inhibition curve with a large enough effect (not every such curve was filed as active); inconclusive = small, poorly fitted or top-dose-only effect, or another doubt; inactive = no such curve, though single readings can be large or run the other way.
# Target: Aldehyde dehydrogenase 1A1 (Homo sapiens) (UniProt P00352)
# Sequence (P00352 whole entry, looked up): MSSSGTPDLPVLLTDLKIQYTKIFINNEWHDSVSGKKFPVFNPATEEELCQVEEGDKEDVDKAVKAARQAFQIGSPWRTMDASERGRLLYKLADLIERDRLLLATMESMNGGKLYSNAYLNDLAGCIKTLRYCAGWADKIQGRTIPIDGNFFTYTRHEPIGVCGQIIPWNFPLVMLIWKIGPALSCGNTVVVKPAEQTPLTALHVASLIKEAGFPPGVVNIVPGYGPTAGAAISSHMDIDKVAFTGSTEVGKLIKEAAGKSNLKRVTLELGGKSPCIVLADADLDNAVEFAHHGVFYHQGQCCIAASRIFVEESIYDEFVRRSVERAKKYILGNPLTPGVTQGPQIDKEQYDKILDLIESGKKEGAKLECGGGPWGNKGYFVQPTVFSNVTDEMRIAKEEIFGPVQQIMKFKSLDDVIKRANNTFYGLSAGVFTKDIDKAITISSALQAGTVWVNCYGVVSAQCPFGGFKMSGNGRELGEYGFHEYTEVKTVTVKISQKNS
# Assay: qHTS Assay for Inhibitors of Aldehyde Dehydrogenase 1 (ALDH1A1);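 for activity, negative = inhibition: plate controls were no enzyme wells and a reference inhibitor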
# Details: Purified ALDH1A1, NADH fluorescence, propionaldehyde substrate; series mostly up to 75.3 µM; activity, negative = inhibition: at the top concentration
# Potency is the fitted concentration of half-maximal effect.
SMILES,"activity, negative = inhibition",Potency
CCCc1nc2ccccc2c(C(=O)OCC(=O)c2ccc3c(c2)NC(=O)CO3)c1CC,9.72%,–
CCC(CC)NC(=O)/C=C/c1cccc([N+](=O)[O-])c1,-3.2%,–
COc1ccc(C(=O)NNS(=O)(=O)c2ccc(C)cc2)cc1,3.99%,–
C=CCOc1nc2c(c(=O)n(C)c(=O)n2C)n1Cc1ccc(Cl)cc1Cl,-3.47%,–
COCCn1c(=S)[nH]c2cc(C(=O)NCCc3ccc(OC)c(OC)c3)ccc2c1=O,-4.54%,–
CCOC(=O)c1c(C)[nH]c(C2=NNC(=NC(C)COC)SC2)c1C (configuration not stated),–,10 µM (active)
Cc1ccccc1CSCC(=O)NC(=O)NC(C)(C)C,9.74%,–
CCC1S/C(=N/N=C/c2ccco2)NC1=O (configuration not stated),-11.9%,–
Cc1nnc(N/N=C/c2ccccn2)[nH]c1=O,14.6%,–
CC(=O)NC(=S)NNC(=O)c1ccc(Br)cc1,–,11.2 µM (active)
CCOc1ccc(N(CC(=O)OC)S(=O)(=O)c2c(C)noc2C)cc1,2.28%,–
CCCOc1ccc(C(=O)NCCc2ccccc2)cc1,-1.06%,–
CC(=O)c1ccccc1NC(=O)CC1(CC(=O)O)CCCCC1,-9.92%,–
COC(=O)c1cc(NC(=O)c2ccco2)ccc1N1CCOCC1,-6.16%,–
O=C(C(=O)N1CCc2ccccc2C1)c1c[nH]c2ccccc12,-2.78%,–
CCCCN(C(=O)COc1ccc(NC(C)=O)cc1)C1CCS(=O)(=O)C1 (configuration not stated),1.35%,–
CCC(=O)NC(=S)Nc1ccc(NC(=O)c2ccco2)c(Cl)c1,–,3.55 µM (active)
COc1ccc(N2CCN(C(=O)C3CCN(S(=O)(=O)c4ccc(C)cc4)CC3)CC2)cc1,-7.46%,–
COc1cccc(NC(=O)CN(C)C(C)C(=O)Nc2ccc(C#N)cc2)c1 (configuration not stated),1.94%,–
O=C(NC1CCCCC1)c1cc([N+](=O)[O-])ccc1N1CCOCC1,-8.05%,–
CCc1ccc2ncc(C(=O)c3ccccc3)c(N3CCOCC3)c2c1,–,4.47 µM (active)
O=[N+]([O-])c1ccc(N2CCSCC2)cc1O,-9.62%,–
CCC1(C(=O)c2ccccc2)C(c2cccc([N+](=O)[O-])c2)C1(C(=O)OC)C(=O)OC (configuration not stated),16%,–
CC(C)(C)OC(=O)NCCCCC1=CC2=CC(=O)C(C)(OC(=O)c3cccs3)C(=O)C2=CO1 (configuration not stated),7.23%,–
C/C=C/C=C/C(=O)OCC(=O)Nc1ccc(Cl)cc1,-2.76%,–
COc1ccccc1NC(=O)/C=C/C(N)=O,–,28.2 µM (active)

SMILES,"activity, negative = inhibition",Potency
CC1(C)CC(=O)C(N=Nc2ccc(S(=O)(=O)N3CCCCCC3)cc2)=C(O)C1,–,2.51 µM (active)
COc1ccc(-c2nc3c(c4c2C[C@H](c2ccccc2)OC4)CN(C(=O)c2ccco2)CC3)c(C)c1,–,1.78 µM (active)
COc1cccc([C@@H]2Oc3ccc(Br)cc3C(=O)[C@H]2OC(=O)NCc2ccc3c(c2)OCO3)c1,-1.38%,–
COC(=O)c1ccc(NC(=O)C(C)N2C(=O)c3ccccc3C2=O)cc1 (configuration not stated),3.93%,–
COCCNc1cc(NCCOC)c([N+](=O)[O-])cc1[N+](=O)[O-],5.02%,–
COC(C)C(C(=O)OCC1=CCN2CC[C@H](O)[C@@H]12)C(C)C (some centres not stated),10.3%,–
O=C(Nc1ccc2cn[nH]c2c1)c1ccc(S(=O)(=O)N2CCOCC2)cc1,-7.41%,–
COc1cc(C=O)c(Br)cc1OCC(=O)NCc1ccccc1,-3.58%,–
O=C(COC(=O)CC1CC2CCC1C2)NC(=O)NC1CCCC1 (configuration not stated),-3.73%,–
Cn1c(=O)n(C)c2cc(NS(=O)(=O)c3ccc(F)cc3)ccc21,-6.74%,–
COc1ccnc(Oc2ccccc2)c1-c1ncn[nH]1,-0.551%,–
COc1ccc(OC)c(NC(=O)CN(Cc2ccc(Cl)cc2)S(C)(=O)=O)c1,-11.2%,–
Cc1ccc(C2NC(=S)NC3=C2N2CCC3CC2)cc1 (configuration not stated),–,8.91 µM (active)
CC(C)(c1ccccc1)c1ccc(OCCN)cc1,4.64%,–
O=C1CSC(=S)N1/N=C/c1ccc(O)c([N+](=O)[O-])c1,–,1.26 µM (active)
CC(C)N(C(=O)Cn1c(SCC(=O)N2CCN(c3ccccc3)CC2)nc2ccccc21)C(C)C,–,25.1 µM (active)
COCCN(C(=O)CCC(=O)Nc1nccs1)C(C(=O)NC(C)(C)C)c1ccc(Cl)cc1 (configuration not stated),1.03%,–
CCO[C@H]1OC(C(=O)NCc2ccccc2)=C[C@@H](c2coc3ccccc3c2=O)[C@@H]1CCCO,-0.194%,–
CC1(OC(=O)CCc2ccccc2)C(=O)C=C2C=C(c3ccc(C#N)cc3)N(CCc3ccccn3)C=C2C1=O (configuration not stated),10.1% [at 13.5 µM],–
CSc1ncccc1C(=O)OCc1ccc(Br)cc1,9.11%,–
Cc1cccc(N(C(=O)Cc2cccs2)C(C(=O)NCc2ccco2)c2ccncc2)c1 (configuration not stated),1.4%,–
Fc1ccc(Nc2nnns2)cc1,–,2 µM (active)
O=C1[C@@H]2C(c3cccnc3)=NO[C@@H]2C(=O)N1c1ccc(Cl)cc1Cl,–,3.55 µM (active)
S=C(NN=C1CCN(Cc2ccccc2)CC1)NC1CCCCC1,-10.8%,–
CC1(C)CC(=O)CC2(C1)NCC(c1ccccc1Cl)c1c2[nH]c2ccccc12 (configuration not stated),-4.55%,–
C=CCC1CCC(=O)N2CCCC12 (configuration not stated),9.92% [at 120 µM],–
